For 28 molecules, Inhibition results are on record in ChEMBL document CHEMBL4513146, “CO-ADD screening of Karazin Kharkiv National University (Ukraine) compounds”.

Molecules are shown by their SMILES. Entries with a potency or affinity are not part of this list.

One experiment relates to Klebsiella pneumoniae. Conditions: Concentration 32 ug.mL-1;; ASSAY_TEST Inhibition of Bacterial Growth; detection method Absorption (OD600); MEDIA CAMHB; plate type 384well; NBS; CORNING #3640; time 18 hr.
A further experiment deals with Candida albicans. To be noted: Concentration 32 ug.mL-1; ASSAY_TEST Inhibition of Fungal Growth; detection method Absorption (OD530).
For the next experiment, the system named is Cryptococcus neoformans. Conditions: Concentration 32 ug.mL-1; ASSAY_TEST Inhibition of Fungal Growth; detection method Resazurin; Absorption (OD600-OD570); plate type 384well; NBS; CORNING #3640. (In general: Alamar Blue is a resazurin reagent that responds to reducing activity.)

What is called Inhibition is the change of the read-out against control, counted positive when it falls.

Take `CCOc1ccc(-n2ccn3c(SCC(=O)c4ccc(C)cc4)nnc3c2=O)cc1`: the figures for the Inhibition with Klebsiella pneumoniae, in the experiment on Candida albicans and with Cryptococcus neoformans were 10.63%, 1.13% and -5.35%, respectively.
For `O=c1c2sccc2n2c(=O)n(Cc3ccccc3F)nc2n1Cc1cccs1`, the Inhibition in the experiment on Klebsiella pneumoniae is -1.85%; in the experiment with Candida albicans, 38.88%; with Cryptococcus neoformans, -22.09%.
As to `N#Cc1cccc(NC(=O)Cn2nc3c(Oc4ccccc4)nccn3c2=O)c1`, the Inhibition is on record as 7.41% in the experiment on Klebsiella pneumoniae, 1.17% with Candida albicans and -6.48% in the experiment with Cryptococcus neoformans.
For `CCc1nnc2c(S(=O)(=O)N(Cc3cccc(OC)c3)c3cccc(C)c3)cccn12`, the values for the Inhibition with Klebsiella pneumoniae, in the experiment with Candida albicans and with Cryptococcus neoformans were 0.84%, 7.06% and -5.34%, respectively.
Taken in the same sequence, the figures for `CCc1ccccc1Sc1nccn2c(=O)n(CC(=O)Nc3cc(C)ccc3C)nc12` were 13.72%, 1.62% and -13.69%.
As to `Cc1ccc(NC(=O)Cn2nc3c4cc(-c5ccc(C)c(C)c5)nn4ccn3c2=O)c(Cl)c1`, the Inhibition with Klebsiella pneumoniae is on record as 13.54%; in the experiment with Candida albicans it was -1.09%; with Cryptococcus neoformans, -13%.
In the same order, the values of `COc1ccc(C(=O)CSc2nnc3c(=O)n(-c4cccc(OC)c4)ccn23)cc1` are 12.72%, 5.69% and -12.42%.
In the same order, the values of `CSc1cccc(NC(=O)Cn2nc3c4c5c(sc4ncn3c2=O)CCCC5)c1` are -0.84%, 7.75% and -24.58%.
In the same order, the values of `CCc1nnc2c(S(=O)(=O)N(Cc3cc(F)cc(F)c3)c3ccc(F)cc3)cccn12` are -0.25%, 4.45% and -8.28%.
`Cc1cc(C)cc(N(Cc2ccc(F)cc2)S(=O)(=O)c2cccn3c(C)nnc23)c1`: the values for the Inhibition with Klebsiella pneumoniae, in the experiment with Candida albicans and in the experiment on Cryptococcus neoformans were -0.28%, 0.42% and -5.4%, respectively.
As for `Cc1ccccc1Oc1nc2ccccc2n2c(=O)n(CC(=O)Nc3ccccc3C(F)(F)F)nc12`, the Inhibition is reported as 7.22% with Klebsiella pneumoniae, 11.93% in the experiment on Candida albicans and -23.01% with Cryptococcus neoformans.
In the same order, the values of `Cc1cccc(Oc2nc3ccccc3n3c(=O)n(CC(=O)Nc4cccc(C#N)c4)nc23)c1C` are 4.26%, 5.6% and -21.56%.
In the case of `Cc1ccc(C(=O)C(C)Sc2nnc3c(=O)n(-c4ccc(F)c(F)c4)ccn23)cc1C` (centres undefined), the Inhibition is -0.54% with Klebsiella pneumoniae, 2.5% in the experiment with Candida albicans and -3.72% in the experiment with Cryptococcus neoformans.
Regarding `COc1ccccc1N1CCN(C(=O)CSc2nnc3c(=O)n(-c4ccccc4)ccn23)CC1`, the Inhibition is 9.27% with Klebsiella pneumoniae, 1.3% in the experiment with Candida albicans and -12.92% in the experiment on Cryptococcus neoformans.
Taken in the same sequence, the figures for `O=C(Cn1nc2ccc(-c3ccc(Cl)cc3)nn2c1=O)N1CCN(c2ccccc2)CC1` were -0.57%, -1.89% and -9.03%.
In the same order, the values of `O=S(=O)(c1ccc2nncn2c1)N(Cc1cc(F)cc(F)c1)c1cccc(F)c1` are 11.98%, 2.7% and -8.32%.
Turning to `Cc1ccc(-c2ccc3nn(Cc4ccc(Cl)cc4)c(=O)n3n2)cc1C`, the Inhibition is reported as 5.62% in the experiment on Klebsiella pneumoniae, 5.2% with Candida albicans and -10.05% with Cryptococcus neoformans.
Taken in the same sequence, the figures for `COc1cc(NC(=O)C(C)Sc2nnc3c(=O)n(-c4ccc(C)c(C)c4)ccn23)cc(OC)c1` (centres undefined) were 1.23%, 2.85% and -8.2%.
In the case of `O=C(Cn1nc2c(Sc3ccccc3)nccn2c1=O)Nc1cccc(Cl)c1F`, the Inhibition in the experiment on Klebsiella pneumoniae is given as 13.46%; with Candida albicans, 0.76%; in the experiment on Cryptococcus neoformans it was -9.38%.
On to `COc1ccc(OC)c(NC(=O)Cn2nc3c4c5c(sc4ncn3c2=O)CCCC5)c1`, for which the Inhibition in the experiment on Klebsiella pneumoniae was 8.89%; in the experiment on Candida albicans, 0.7%; in the experiment on Cryptococcus neoformans, -30.54%.
In the same order, the values of `O=C(CSc1nnc2c(=O)n(-c3cccc(F)c3)ccn12)c1ccc(F)cc1` are 9.88%, 4% and -7.94%.
In the case of `COC(=O)c1ccccc1NC(=O)Cn1nc2c(SC3CCCCC3)nccn2c1=O`, the results for the Inhibition with Klebsiella pneumoniae, in the experiment on Candida albicans and with Cryptococcus neoformans were 12.08%, 1.97% and -21.3%, respectively.
As for `CC(C)CCNC(=O)Cn1nc2n(Cc3cccs3)c(=O)c3sccc3n2c1=O`, the Inhibition was 6.63% in the experiment with Klebsiella pneumoniae, -0.58% in the experiment on Candida albicans and -17.23% in the experiment on Cryptococcus neoformans.
Turning to `CSc1cccc(NC(=O)Cn2nc3c(Sc4ccc(C)cc4C)nccn3c2=O)c1`, the values for the Inhibition in the experiment with Klebsiella pneumoniae, in the experiment on Candida albicans and in the experiment with Cryptococcus neoformans were -1.53%, 2.24% and -22%, respectively.
Taken in the same sequence, the figures for `Cc1cc(F)ccc1NC(=O)Cn1nc2c(SCc3ccc(Cl)cc3)nccn2c1=O` were 8.05%, 13.65% and -20.69%.
As to `Cc1nnc2c(S(=O)(=O)N(Cc3ccccc3F)c3ccc(C(C)C)cc3)cccn12`, the Inhibition in the experiment with Klebsiella pneumoniae is reported as 0.43%; with Candida albicans it was 0.44%; with Cryptococcus neoformans, -4.75%.
On to `O=C(Cn1nc2c(N3CCOCC3)nccn2c1=O)NCc1cccc(C(F)(F)F)c1`, for which the Inhibition in the experiment on Klebsiella pneumoniae is 8.39%; with Candida albicans, 5.12%; with Cryptococcus neoformans, -4.87%.
Consider `O=C(Cn1nc2c(SCc3ccccc3)nccn2c1=O)NC1CCCC1`, for which the Inhibition is 3.94% in the experiment on Klebsiella pneumoniae, 1.33% with Candida albicans and -3.97% in the experiment with Cryptococcus neoformans.
